Results taken from PMC4336329 (PLoS ONE, 2015).
In all, about 310,000 compounds went through this assay and about 14,000 (4.5%) showed an effect of 50% or more. The effect is printed as a negative number. Only a selection was taken, and strong results are over-represented in it overall.

Target: human ether-à-go-go-related gene (hERG) potassium channel (human, UniProt Q12809)
Assay: primary screen, population patch clamp on CHO cells stably expressing hERG; higher = less effect of the substance
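Note: peak tail current of the secondary pulse compared with the same well before compound.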

Sequence of human ether-à-go-go-related gene (hERG) potassium channel (Q12809 whole entry, looked up): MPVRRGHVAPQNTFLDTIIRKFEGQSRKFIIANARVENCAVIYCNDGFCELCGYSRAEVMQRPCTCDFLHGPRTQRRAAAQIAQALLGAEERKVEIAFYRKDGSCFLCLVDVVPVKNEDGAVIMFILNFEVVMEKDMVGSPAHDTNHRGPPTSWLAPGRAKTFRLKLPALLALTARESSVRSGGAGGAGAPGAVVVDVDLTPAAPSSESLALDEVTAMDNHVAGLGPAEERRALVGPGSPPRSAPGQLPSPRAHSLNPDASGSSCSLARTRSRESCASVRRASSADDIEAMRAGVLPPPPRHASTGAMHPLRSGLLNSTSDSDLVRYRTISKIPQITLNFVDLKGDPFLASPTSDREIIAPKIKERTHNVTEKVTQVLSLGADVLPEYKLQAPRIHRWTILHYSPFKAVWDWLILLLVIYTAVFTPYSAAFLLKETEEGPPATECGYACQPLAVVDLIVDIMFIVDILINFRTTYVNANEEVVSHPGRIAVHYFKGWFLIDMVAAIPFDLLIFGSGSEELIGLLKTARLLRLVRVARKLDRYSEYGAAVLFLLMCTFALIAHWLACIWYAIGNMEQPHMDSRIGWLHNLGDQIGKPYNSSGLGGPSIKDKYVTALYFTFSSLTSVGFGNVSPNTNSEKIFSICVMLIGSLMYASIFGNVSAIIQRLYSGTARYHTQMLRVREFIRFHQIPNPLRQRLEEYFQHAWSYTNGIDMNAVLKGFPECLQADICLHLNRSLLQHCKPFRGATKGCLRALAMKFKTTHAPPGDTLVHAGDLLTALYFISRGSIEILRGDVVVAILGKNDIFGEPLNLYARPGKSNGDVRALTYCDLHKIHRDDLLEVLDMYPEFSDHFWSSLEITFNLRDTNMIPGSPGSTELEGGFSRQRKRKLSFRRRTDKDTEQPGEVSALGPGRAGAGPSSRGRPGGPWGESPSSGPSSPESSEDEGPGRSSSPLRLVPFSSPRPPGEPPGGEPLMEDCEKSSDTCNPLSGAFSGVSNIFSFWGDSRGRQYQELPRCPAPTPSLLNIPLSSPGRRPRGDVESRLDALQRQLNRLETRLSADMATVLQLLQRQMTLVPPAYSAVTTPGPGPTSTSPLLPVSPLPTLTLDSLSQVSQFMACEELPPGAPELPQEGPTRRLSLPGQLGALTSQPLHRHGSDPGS

Row | Compound | hERG current change (%, negative = inhibition) at 10uM [%]
1 | O=C(N/N=C/c1ccco1)C1CCCC1 | 22.1
2 | O=C(COC(=O)/C=C/c1cccc(F)c1)NC1CCCC1 | 4.41
3 | COc1cccc(NC(=O)NCCN2CCCCC2)c1 | -13.7
4 | O=C(/C=C\Nc1cccc(F)c1)c1cccs1 | 11.7
5 | CCOC(=O)c1sc(NC(=O)CCN2CCN(CC)CC2)c(C(=O)OCC)c1C | -88.9
6 | O=C(/C=C/c1ccccc1)NC(=S)Nc1ccc(CN2CCOCC2)cc1 | -18.9
7 | CC(=O)c1cccc(NC(=O)C(NC(C)C)c2ccccc2)c1 (stereo not drawn) | 10.5
8 | Cc1ccc(CSCC(=O)N2CCOCC2)cc1 | 8.89
9 | COc1ccccc1OCc1ccc(C(=O)N2CCCCC2)o1 | 2.22
10 | COc1ccc2c(=O)cc(-c3cccnc3)oc2c1OC | 8.9
11 | CC(=O)N1CCC(O)(c2cccc(C(F)(F)F)c2)CC1 | 12.7
12 | COc1ccc(CCNC(=O)C2CC2)cc1 | 0.64
13 | Cc1sc2ncnc(N3CCN(CCOc4ccc(Cl)cc4)CC3)c2c1C | -9.02
14 | Cc1cccc(C(=O)O/N=C2\CCS(=O)(=O)c3sccc32)c1 | 1.16
15 | O=c1c(C=NCCN2CCNCC2)c(-c2ccccc2)[nH]n1-c1ccc([N+](=O)[O-])cc1 | -66.4
16 | O=C(C[n+]1cc(-c2ccc(Cl)c(Cl)c2)n2c1CCC2)c1cccs1.[Br-] | -3.09
17 | CN(C)CC(C)(C)CNC(=O)c1cc(=O)c2ccccc2o1.Cl | 19.6
18 | O=C(CCNNC(=O)c1ccncc1)NCc1ccccc1 | 9.98
19 | COCCN1CN(S(=O)(=O)c2ccccc2)c2nc3ccccc3nc21 | -16.7
20 | COC(=O)c1[nH]c2cc(C)ccc2c1NC(=O)CN1CCN(C(=O)c2ccco2)CC1 | -54.3
21 | Cl.OCCCN1CCN(CCCOc2ccccc2-c2ccccc2)CC1 | -69.6
22 | O=C(CN1CCN(S(=O)(=O)c2ccc(F)cc2)CC1)Nc1ccc(Cl)c(C(F)(F)F)c1 | 9.48

Row | Compound | hERG current change (%, negative = inhibition) at 10uM [%]
23 | CCN(C(=O)CSc1n[nH]c(-c2cccs2)n1)C1CCS(=O)(=O)C1 (stereo not drawn) | 12.2
24 | CCOc1ccccc1Cn1c(=O)oc2ccc(C)cc21 | 11.1
25 | CCOC(=O)C1CCN(C(=O)c2ccc(OCC)c(OCC)c2)CC1 | -79.4
26 | COc1cc([N+](=O)[O-])ccc1NC(=O)C[n+]1ccccc1C.[Cl-] | 11
27 | O=C(NN1CCOCC1)c1sc2cccc(F)c2c1Cl | 9.93
28 | Cc1nc(-c2cccc(S(=O)(=O)N3CCCC(C)C3)c2)cs1 (stereo not drawn) | -9.76
29 | CCN1CCN(c2c(Cl)cccc2NC(=O)c2ccc([N+](=O)[O-])o2)CC1 | -73.9
30 | COc1ccc(-c2nnc3sc(-c4ccco4)nn23)cc1OC | 3.81
31 | CC(C)(C)n1cn[nH]c1=S | 22
32 | COc1ccc(OC)c(CNC(=O)Cc2c(C(=O)O)[nH]c3ccccc23)c1 | 15.3
33 | CCCN1CCC(NC(=O)Nc2cc(Cl)ccc2OC)CC1 | -19.1
34 | O=C(C[n+]1cccc2ccccc21)c1ccc([N+](=O)[O-])cc1.[Br-] | -72.4
35 | Oc1ccc(CCc2n[nH]c(=S)n2-c2ccc(F)cc2)cc1 | -22.2
36 | C/C(=N\N1CCN(C2c3ccccc3-c3ccccc32)CC1)c1cccnc1 | -2.47
37 | COCCCN(C(=O)c1ccco1)c1nc(-c2ccc(OC)cc2)cs1 | 1.81
38 | CCC1(C)Cc2nc3[nH]c(=S)n(-c4ccccc4)c(=O)c3cc2CO1 (stereo not drawn) | 17.6
39 | CN(C)CCn1c2c(c(SCC(=O)Nc3ccccc3C(F)(F)F)nc1=O)CCCC2 | -18.4
40 | O=C(C1CCCN(c2ncnc3c2nc2n3CCCCC2)C1)N1CCN(c2ccccc2F)CC1 (stereo not drawn) | -72
41 | COc1ccc(CCC(C)NCCc2ccccc2)cc1 (stereo not drawn) | -29.6
42 | Fc1ccc(C2CC(c3ccc(F)cc3)n3ncnc3N2)cc1 (stereo not drawn) | -60
43 | CC12CCC(=O)N1C(C(=O)NNC(=O)c1ccc(Br)cc1)CS2 (stereo not drawn) | -8.4
44 | CCOC(=O)C1CCCN(CC(=O)Nc2c(C(=O)OC)[nH]c3ccc(C)cc23)C1 (stereo not drawn) | -36.1

Row | Compound | hERG current change (%, negative = inhibition) at 10uM [%]
45 | C/C(=N/NC(=O)CCC(=O)Nc1ccc(Br)cc1)c1ccc(Br)cc1 | 12.7
46 | Cc1nc2nc[nH]n2c(=O)c1NS(C)(=O)=O | 4.48
47 | Cc1onc(-c2c(Cl)cccc2Cl)c1C(=O)N1CCc2ccccc21 | -19.9
48 | COc1cc(/C=C(/NC(=O)c2ccccc2)C(=O)N2CCOCC2)c([N+](=O)[O-])cc1OC | -3.92
49 | CC(=O)c1ccc(NC(=O)C2CC(c3ccc(F)cc3)=NO2)cc1 (stereo not drawn) | -6.78
50 | CCN(CC(=O)NCc1ccc(Cl)cc1)C(=O)CSc1cc(C)ccc1C | -47.5
51 | O=C(N/N=C/c1cccs1)c1cncc(Br)c1 | -10.1
52 | O=C(NCc1cccs1)[C@@H]1CSC2c3ccccc3C(=O)N21 (stereo partly drawn) | 8.92
53 | c1ccc(CNCCC(Cc2ccccc2)c2ccco2)cc1 (stereo not drawn) | -54.8
54 | O=C(CSc1nnc(-c2cccnc2)n1Cc1ccco1)c1ccc(Br)cc1 | -63.8
55 | CC(C)C(NC(=O)c1ccco1)C(=O)NCC(c1ccco1)N(C)C (stereo not drawn) | 12.5
56 | Cc1ccc(/C=C2\Oc3c(ccc(O)c3CN3CCN(C)CC3)C2=O)cc1 | -15
57 | Cc1nnc(-c2ccccc2)nc1N1CCOCC1 | -10.2
58 | O=C(Nc1cc(Oc2ccccc2)cc([N+](=O)[O-])c1)C12CC3CC(C1)CC(n1cnc(Cl)n1)(C3)C2 | 13.9
59 | C=C1c2ccc(C)cc2NC(=O)N1c1ccccc1 | -1.2
60 | CCOc1ccccc1NC(=O)CN1C(=O)C(=O)N(Cc2ccco2)C1=O | 8.17
61 | CCCc1cc(N2CCCC(C(=O)Nc3cc(Cl)ccc3OC)C2)n2ncnc2n1 (stereo not drawn) | -70.8
62 | C/C=C(\C)C(=O)NCCN1C2=NC[C@@H](C)N2C[C@@H]1Cc1ccc(OC)cc1 | 0.0958
63 | CCOC(=O)c1nc(C)nc(Sc2n[nH]c(-c3cc(Cl)cc(Cl)c3)n2)c1C | 4.12
64 | O=C(CN1CCN(c2ccc(F)cc2)CC1)N(C1CCCC1)C1CCS(=O)(=O)C1 (stereo not drawn) | -40.4
65 | COc1cccc(C(=O)COC(=O)COc2c(C)cc(C)cc2C)c1 | 1.18
66 | Cn1ccnc1SCC(=O)n1c2c(c3ccccc31)CCCC2 | -4.61

Row | Compound | hERG current change (%, negative = inhibition) at 10uM [%]
67 | CCC1CSC(Nc2ccc(C(=O)/C=C/c3ccc(Br)cc3)cc2)=N1 (stereo not drawn) | 0.372
68 | CN(C)CCSc1nc(-c2ccccc2)nc2c1CCC2 | -61.3
69 | Cc1cc(OCCSc2nnc(-c3cccs3)n2C)ccc1Cl | -22.5
70 | CC(C)NC(=O)COc1coc(CN2CCN(Cc3ccccc3)CC2)cc1=O | 11.9
71 | Cc1cc(=O)n(C)c(=O)n1CCCCCCN1CCCC1.O=C(O)C(=O)O | 8.96
72 | O=C(CCC(=O)N1CCOc2ccc(Cl)cc21)NCCCN1CCOCC1 | 6.57
73 | COc1ccc2c(C)cc(N3CCN(Cc4ccccc4)CC3)nc2c1 | -29.6
74 | CCOC(=O)N1CCN(C(=O)COc2cccc3c2CCN(Cc2ccc(F)cc2)C3=O)CC1 | -61
75 | Cc1ccccc1-c1ncc(CN2CCN(C3CCCCC3)C(CCO)C2)cn1 (stereo not drawn) | -17.4
76 | COc1ccc(CN2CCc3c([nH]c4ccccc34)C2)c(OC)c1C | -62.4
77 | Cc1ccc(C(=O)N2CCC3(CC2)NCCc2[nH]cnc23)cc1 | -53.9
78 | COc1ccc(C(=O)NCC(C)NC(=O)c2ccc(OC)c(OC)c2)cc1OC (stereo not drawn) | 13.8
79 | CN(CCCC(=O)NCc1ccco1)S(=O)(=O)c1ccccc1 | -5.89
80 | COc1cc2c(cc1OC)C(c1ccccc1F)OC(=O)C2 (stereo not drawn) | 6.96
81 | O=C1NC(=O)N(Cc2ccccc2)C1=O | 26.4
82 | CCCCCn1c(=NC(C)=O)c(C#N)cc2c(=O)n3ccccc3nc21 | -43
83 | CCOC(=O)C1=C(C)N=c2s/c(=C\c3ccc(O)c([N+](=O)[O-])c3)c(=O)n2C1c1ccccc1OC (stereo not drawn) | -61.7
84 | COc1ccc(OC(C)C(=O)Nc2ccccc2F)cc1 (stereo not drawn) | 13.1
85 | O=C(NCC1CCN(Cc2ccccc2Cl)CC1)Nc1ccccc1F | -44.7
86 | CCNC(=O)C(C)Oc1ccc(Cl)cc1Cl (stereo not drawn) | 9.68
87 | CCC(C)c1ccccc1N1CC(C(=O)Nc2ccc(S(=O)(=O)N3CCOCC3)cc2)CC1=O (stereo not drawn) | -9.78
